{"source": "ChEMBL document CHEMBL3988442", "about": "“University of Dundee, Small-Polar-MMV Screening Library” (2021)"}
{"target": "T1, Tyrosyl-tRNA synthetase, putative (Trypanosoma cruzi (strain CL Brener)) (UniProt Q4DSP6)", "T1 sequence (whole entry)": "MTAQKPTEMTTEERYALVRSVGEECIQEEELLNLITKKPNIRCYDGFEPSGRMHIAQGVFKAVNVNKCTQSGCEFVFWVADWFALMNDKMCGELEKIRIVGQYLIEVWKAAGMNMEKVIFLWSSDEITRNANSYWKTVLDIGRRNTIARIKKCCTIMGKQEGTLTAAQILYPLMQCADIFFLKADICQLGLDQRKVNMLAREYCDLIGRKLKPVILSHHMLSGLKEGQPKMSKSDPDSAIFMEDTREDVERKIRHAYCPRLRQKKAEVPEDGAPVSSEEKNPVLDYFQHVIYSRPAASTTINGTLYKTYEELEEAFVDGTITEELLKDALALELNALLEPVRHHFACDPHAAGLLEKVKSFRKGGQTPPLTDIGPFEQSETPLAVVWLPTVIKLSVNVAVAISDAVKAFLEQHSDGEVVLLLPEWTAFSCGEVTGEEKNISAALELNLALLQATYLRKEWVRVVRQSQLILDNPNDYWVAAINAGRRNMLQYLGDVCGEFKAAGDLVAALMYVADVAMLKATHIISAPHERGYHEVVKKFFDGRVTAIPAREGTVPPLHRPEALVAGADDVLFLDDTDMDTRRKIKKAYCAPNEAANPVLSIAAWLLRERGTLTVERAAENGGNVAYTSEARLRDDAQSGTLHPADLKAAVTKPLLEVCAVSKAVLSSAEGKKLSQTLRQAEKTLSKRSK", "assay": "Trypanosoma cruzi tyrosyl tRNA synthetase (TcYRS) SOP", "format": "functional", "parameters": "scale not given: direction of the effect not stated beside the values", "conditions": "30 µM", "units": {"Percent Effect": "%"}}
{"molecule": "CC(C(=O)Nc1ccc(N2CCCC2)nc1)n1ccnc1", "note": "(stereo not given)", "Percent Effect": 16.1}
{"molecule": "O=C1N(Cc2ccccc2F)CCCC12CCN(C1CCSCC1)C2", "note": "(stereo not given)", "Percent Effect": 8.64}
{"molecule": "Cn1cc(CN2CC3(CCN(C(=O)c4ccoc4)C3)C2)cn1", "Percent Effect": -1.24}
{"molecule": "CCOC(=O)NC(CNC(=O)CCc1ccccn1)CC(C)C", "note": "(stereo not given)", "Percent Effect": 3.7}
{"molecule": "Cc1ccc(C2CSCCN2C(=O)C2=CCCC2)o1", "note": "(stereo not given)", "Percent Effect": 6.17}
{"molecule": "Cc1nc(Nc2nccs2)cc(C2CCCN2C2CCOCC2)n1", "note": "(stereo not given)", "Percent Effect": 14.3}
{"molecule": "COCc1cn([C@@H]2c3ccccc3C3(CCNCC3)[C@H]2O)nn1", "Percent Effect": 10.3}
{"molecule": "N#Cc1ccc(F)c(CN2CCCC2Cn2cnc3ccccc32)c1", "note": "(stereo not given)", "Percent Effect": -6.1}
{"molecule": "O=C(CCCc1ncc(-c2ccccc2)o1)N1CCN(CCO)CC1", "Percent Effect": 13.9}
{"molecule": "CCn1cnnc1CNC(=O)N(C)Cc1ccc2c(c1)OCCO2", "Percent Effect": 25.9}
{"molecule": "COCCNC(=O)C(C)n1cc(Br)cn1", "note": "(stereo not given)", "Percent Effect": 16.1}
{"molecule": "CCn1nc(CC(C)C)cc1C(=O)N1C[C@H](O)[C@@H](N2CCCCC2)C1", "Percent Effect": 13.6}
{"molecule": "O=C(CN1CCC(c2ccnn2CCO)CC1)NCc1cccs1", "Percent Effect": 24.1}
{"molecule": "CCOc1ccc(CC(=O)N2CCN(c3nccn3C)CC2)cc1", "Percent Effect": 14.1}
{"molecule": "O=C(C1CC1)N1CCCC1C1CCN(Cc2ccccc2)CC1", "note": "(stereo not given)", "Percent Effect": 5.2}
{"molecule": "Cc1nc(C)n(CC2CN(c3ccc(C#N)cn3)CCO2)n1", "note": "(stereo not given)", "Percent Effect": 18.5}
{"molecule": "COc1cc(N2C[C@@H]3COC[C@]3(COCc3cccc(C)n3)C2)ncn1", "Percent Effect": 2.56}
{"molecule": "COCCN1CCC2(CC1)CC(COC)N(c1ncccn1)C2", "note": "(stereo not given)", "Percent Effect": 3.7}
{"molecule": "O=C(CCOCc1ccccc1)N1CCCC1c1noc(C2CC2)n1", "note": "(stereo not given)", "Percent Effect": 25.9}
{"molecule": "CS(=O)(=O)NCC1CCCN(Cc2ccc(F)c3cccnc23)C1", "note": "(stereo not given)", "Percent Effect": 13.6}
